Results reported in PubChem BioAssay AID1159580 (chemical genetic matrix, 2015).
Where “and” joins values, the source holds several entries; their conditions need not be identical. Equal entries are not always repeated. In all, about 5,500 compounds went through this assay and about 2,000 (36%) were called active. About 18% were inconclusive and are not listed. Cut-off read from the data, not from the text of the source: active = normalized growth mostly below about 0.91 (no sharp cut-off); inconclusive = no clear call, values can overlap the other calls; inactive = mostly above about 0.92. Some of the results follow.

Test: chemical genetic growth profiling, strain panel (AID 1159580);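 note: tested at 20 µM; growth read once vehicle control cultures reached saturation at 30 °C; 1 = growth at the plate median or of vehicle wells; lower values mean less growth of the strain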
Conditions: growth OD

Measured: normalized growth

CC[C@H]1CN2CCC1C[C@@H]2[C@@H](O)c1ccnc2ccc(OC)cc12 (some centres not stated)
inactive: S. cerevisiae deletion strains, locus YAL013W, strain DEP1, active compounds read low 0.997 | S. cerevisiae deletion strains, locus YBR021W, strain FUR4, active compounds read low 0.996 | S. cerevisiae deletion strains, locus YBR229C, strain ROT2, active compounds read low 0.992 | S. cerevisiae deletion strains, locus YCL029C, strain bik1, active compounds read low 1.01 | S. cerevisiae deletion strains, locus YDL035C, strain GPR1, active compounds read low 0.995 | S. cerevisiae deletion strains, locus YDL074C, strain BRE1, active compounds read low 1.01 | S. cerevisiae deletion strains, locus YDL101C, strain DUN1, active compounds read low 0.995 | S. cerevisiae deletion strains, locus YDL134C, strain PPH21, active compounds read low 1.01 | S. cerevisiae deletion strains, locus YDL185W, strain tfp1, active compounds read low 1.01 | S. cerevisiae deletion strains, locus YDL192W, strain arf1, active compounds read low 1.01 | S. cerevisiae deletion strains, locus YDR101C, strain arx1, active compounds read low 1 | S. cerevisiae deletion strains, locus YDR150W, strain NUM1, active compounds read low 1.01 | S. cerevisiae deletion strains, locus YDR162C, strain NBP2, active compounds read low 1 | S. cerevisiae deletion strains, locus YDR318W, strain mcm21, active compounds read low 1.02 | S. cerevisiae deletion strains, locus YDR388W, active compounds read low 1.01 | S. cerevisiae deletion strains, locus YDR502C, strain sam2, active compounds read low 1.04 | S. cerevisiae deletion strains, locus YEL061C, strain CIN8, active compounds read low 1.01 | S. cerevisiae deletion strains, locus YER110C, active compounds read low 1.01 | S. cerevisiae deletion strains, locus YER155C, strain BEM2, active compounds read low 1.01 | S. cerevisiae deletion strains, locus YER167W, strain BCK2, active compounds read low 1 | S. cerevisiae deletion strains, locus YGL078C, strain dbp3, active compounds read low 1.01 | S. cerevisiae deletion strains, locus YGL086W, strain mad1, active compounds read low 1 | S. cerevisiae deletion strains, locus YGL248W, strain PDE1, active compounds read low 0.997 | S. cerevisiae deletion strains, locus YGR078C, strain PAC10, active compounds read low 1 | S. cerevisiae deletion strains, locus YGR135W, strain pre9, active compounds read low 1.01 | S. cerevisiae deletion strains, locus YGR229C, strain SMI1, active compounds read low 0.977 | S. cerevisiae deletion strains, locus YGR252W, strain gcn5, active compounds read low 0.994 | S. cerevisiae deletion strains, locus YHR030C, strain SLT2, active compounds read low 1.01 and 1.04 | S. cerevisiae deletion strains, locus YHR079C, strain IRE1 (second series), active compounds read low 1.01 | S. cerevisiae deletion strains, locus YHR079C, strain IRE1, active compounds read low 1.02 | S. cerevisiae deletion strains, locus YHR094C, strain hxt1, active compounds read low 1.01 | S. cerevisiae deletion strains, locus YHR129C, strain ARP1, active compounds read low 1.01 | S. cerevisiae deletion strains, locus YHR200W, strain rpn10, active compounds read low 1.02 | S. cerevisiae deletion strains, locus YIL066C, strain RNR3, active compounds read low 1 | S. cerevisiae deletion strains, locus YIL073C, strain SPO22, active compounds read low 1.03 | S. cerevisiae deletion strains, locus YIL125W, strain kgd1, active compounds read low 1 | S. cerevisiae deletion strains, locus YIR030C, strain dcg1, active compounds read low 1.01 | S. cerevisiae deletion strains, locus YJL095W, strain BCK1, active compounds read low 1.01 and 1.02 | S. cerevisiae deletion strains, locus YJL134W, strain LCB3, active compounds read low 0.997 | S. cerevisiae deletion strains, locus YJL168C, strain set2, active compounds read low 1.01 | S. cerevisiae deletion strains, locus YJL187C, strain SWE1 (second series), active compounds read low 0.999 | S. cerevisiae deletion strains, locus YJR043C, strain POL32, active compounds read low 1.01 | S. cerevisiae deletion strains, locus YJR066W, strain TOR1, active compounds read low 0.956 | S. cerevisiae deletion strains, locus YJR075W, strain HOC1, active compounds read low 1 | S. cerevisiae deletion strains, locus YKL009W, strain mrt4, active compounds read low 1.08 | S. cerevisiae deletion strains, locus YKL068W, active compounds read low 1.01 | S. cerevisiae deletion strains, locus YKL085W, strain MDH1 (second series), active compounds read low 1.03 | S. cerevisiae deletion strains, locus YKL085W, strain MDH1, active compounds read low 1.03 | S. cerevisiae deletion strains, locus YKL190W, strain CNB1, active compounds read low 1.01 | S. cerevisiae deletion strains, locus YKR001C, strain vps1, active compounds read low 1.02 | S. cerevisiae deletion strains, locus YLR039C, strain RIC1, active compounds read low 1.01 | S. cerevisiae deletion strains, locus YLR058C, strain SHM2, active compounds read low 1 | S. cerevisiae deletion strains, locus YLR102C, strain apc9, active compounds read low 1.01 | S. cerevisiae deletion strains, locus YLR113W, strain HOG1, active compounds read low 1.02 | S. cerevisiae deletion strains, locus YLR262C, strain YPT6, active compounds read low 0.988 | S. cerevisiae deletion strains, locus YLR268W, strain sec22, active compounds read low 1.02 | S. cerevisiae deletion strains, locus YLR330W, strain CHS5, active compounds read low 1 | S. cerevisiae deletion strains, locus YLR342W, strain FKS1 (second series), active compounds read low 0.983 | S. cerevisiae deletion strains, locus YLR371W, strain rom2, active compounds read low 1.01 | S. cerevisiae deletion strains, locus YLR418C, strain cdc73, active compounds read low 1.01 | S. cerevisiae deletion strains, locus YML016C, strain PPZ1, active compounds read low 1 | S. cerevisiae deletion strains, locus YML032C, strain rad52, active compounds read low 1.01 | S. cerevisiae deletion strains, locus YML124C, strain tub3, active compounds read low 1.01 | S. cerevisiae deletion strains, locus YMR078C, strain ctf18, active compounds read low 1.03 | S. cerevisiae deletion strains, locus YMR223W, strain ubp8, active compounds read low 0.996 | S. cerevisiae deletion strains, locus YMR263W, strain SAP30, active compounds read low 1.02 | S. cerevisiae deletion strains, locus YMR307W, strain GAS1, active compounds read low 0.95 | S. cerevisiae deletion strains, locus YNL067W, strain RPL9B, active compounds read low 1.01 | S. cerevisiae deletion strains, locus YNL128W, strain TEP1, active compounds read low 1.01 | S. cerevisiae deletion strains, locus YNL153C, strain GIM3, active compounds read low 1 | S. cerevisiae deletion strains, locus YNL183C, strain NPR1, active compounds read low 0.942 | S. cerevisiae deletion strains, locus YNL233W, strain BNI4, active compounds read low 1 | S. cerevisiae deletion strains, locus YNL250W, strain rad50, active compounds read low 1.01 | S. cerevisiae deletion strains, locus YNL271C, strain bni1, active compounds read low 1.01 | S. cerevisiae deletion strains, locus YNL298W, strain CLA4, active compounds read low 1.01 | S. cerevisiae deletion strains, locus YNL307C, strain MCK1, active compounds read low 1.01 | S. cerevisiae deletion strains, locus YNL322C, strain KRE1, active compounds read low 1 | S. cerevisiae deletion strains, locus YNR052C, strain pop2, active compounds read low 1.02 | S. cerevisiae deletion strains, locus YOL006C, strain TOP1, active compounds read low 1.02 | S. cerevisiae deletion strains, locus YOL012C, strain htz1 0.815 | S. cerevisiae deletion strains, locus YOL147C, strain pex11, active compounds read low 1.01 | S. cerevisiae deletion strains, locus YOR061W, strain CKA2, active compounds read low 1.01 | S. cerevisiae deletion strains, locus YOR069W, strain VPS5, active compounds read low 0.998 | S. cerevisiae deletion strains, locus YOR136W, strain idh2, active compounds read low 1.02 | S. cerevisiae deletion strains, locus YOR144C, strain elg1, active compounds read low 1.01 | S. cerevisiae deletion strains, locus YOR184W, strain ser1, active compounds read low 1.01 | S. cerevisiae deletion strains, locus YOR231W, strain MKK1, active compounds read low 1.03 | S. cerevisiae deletion strains, locus YOR316C, strain cot1, active compounds read low 1.01 | S. cerevisiae deletion strains, locus YPL055C, strain LGE1, active compounds read low 0.993 | S. cerevisiae deletion strains, locus YPL241C, strain CIN2, active compounds read low 0.997 | S. cerevisiae deletion strains, locus YPL256C, strain CLN2, active compounds read low 1.02 | S. cerevisiae deletion strains, locus YPR119W, strain clb2, active compounds read low 1.01 | S. cerevisiae deletion strains, locus YPR141C, strain kar3, active compounds read low 1.01 | S. cerevisiae deletion strains, locus YPR163C, strain tif3, active compounds read low 1.02 | S. cerevisiae deletion strains, locus YPR167C, strain met16, active compounds read low 1.01 | S. cerevisiae deletion strains, strain wtn01, active compounds read low 1.03 | S. cerevisiae strains, strain wild type, active compounds read low 0.999
